# Screening results from PubChem.
# TLR4-MyD88 BLA: TLR4-MyD88 interaction inhibition in cells. HeLa CL3-4 TLR4/MyD88 BLA complementation, FRET ratio. inhibition, % at 8.4 µM. 200,000 compounds, 0.18% hits. AID 861; in the data active means inhibition above about 25%;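 further: 0% = vehicle and 100% = reference inhibitor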
# IDE inh: inhibits human insulin-degrading enzyme in HEK cells; P14735; FAbetaB cleavage, fluorescence polarization; inhibition, % at 5.59 µM; 320,000 compounds, 0.41% hits;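 active means percent inhibition above the average of all tested compounds plus 3 SD, set per screening campaign, cut at about 16% in these data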;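 further: IDE supplied by intact live HEK cells; FP after avidin binding of uncleaved biotin substrate so inhibition keeps polarization high; 0% = DMSO wells and 100% = 60 µM reference IDE inhibitor Ii1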
# TLR9-MyD88 block: TLR9-MyD88 interaction inhibition | 340,000 compounds, 0.21% hits | Q9NR96+Q99836 | inhibition, % at 4.98 µM | AID 504734 | CHO BLA complementation TLR9-MyD88, CCF4 FRET ratio;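 active means inhibition above the mean over all tested compounds plus 3 SD, cut at about 21% in these data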;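 further: 0% = DMSO only wells and 100% = clavulanate BLA inhibitor control wells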
# Target sequence (Q99836 whole entry, looked up): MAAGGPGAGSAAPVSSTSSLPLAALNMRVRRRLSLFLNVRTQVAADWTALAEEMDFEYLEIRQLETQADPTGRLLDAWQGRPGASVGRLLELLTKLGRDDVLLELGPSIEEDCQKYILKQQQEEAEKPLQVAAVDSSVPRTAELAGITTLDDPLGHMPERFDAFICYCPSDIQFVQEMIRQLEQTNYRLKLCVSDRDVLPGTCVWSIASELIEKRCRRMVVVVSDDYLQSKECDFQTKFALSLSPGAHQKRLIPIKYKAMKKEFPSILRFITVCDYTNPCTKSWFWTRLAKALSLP
# Target sequence (Q9NR96 whole entry, looked up): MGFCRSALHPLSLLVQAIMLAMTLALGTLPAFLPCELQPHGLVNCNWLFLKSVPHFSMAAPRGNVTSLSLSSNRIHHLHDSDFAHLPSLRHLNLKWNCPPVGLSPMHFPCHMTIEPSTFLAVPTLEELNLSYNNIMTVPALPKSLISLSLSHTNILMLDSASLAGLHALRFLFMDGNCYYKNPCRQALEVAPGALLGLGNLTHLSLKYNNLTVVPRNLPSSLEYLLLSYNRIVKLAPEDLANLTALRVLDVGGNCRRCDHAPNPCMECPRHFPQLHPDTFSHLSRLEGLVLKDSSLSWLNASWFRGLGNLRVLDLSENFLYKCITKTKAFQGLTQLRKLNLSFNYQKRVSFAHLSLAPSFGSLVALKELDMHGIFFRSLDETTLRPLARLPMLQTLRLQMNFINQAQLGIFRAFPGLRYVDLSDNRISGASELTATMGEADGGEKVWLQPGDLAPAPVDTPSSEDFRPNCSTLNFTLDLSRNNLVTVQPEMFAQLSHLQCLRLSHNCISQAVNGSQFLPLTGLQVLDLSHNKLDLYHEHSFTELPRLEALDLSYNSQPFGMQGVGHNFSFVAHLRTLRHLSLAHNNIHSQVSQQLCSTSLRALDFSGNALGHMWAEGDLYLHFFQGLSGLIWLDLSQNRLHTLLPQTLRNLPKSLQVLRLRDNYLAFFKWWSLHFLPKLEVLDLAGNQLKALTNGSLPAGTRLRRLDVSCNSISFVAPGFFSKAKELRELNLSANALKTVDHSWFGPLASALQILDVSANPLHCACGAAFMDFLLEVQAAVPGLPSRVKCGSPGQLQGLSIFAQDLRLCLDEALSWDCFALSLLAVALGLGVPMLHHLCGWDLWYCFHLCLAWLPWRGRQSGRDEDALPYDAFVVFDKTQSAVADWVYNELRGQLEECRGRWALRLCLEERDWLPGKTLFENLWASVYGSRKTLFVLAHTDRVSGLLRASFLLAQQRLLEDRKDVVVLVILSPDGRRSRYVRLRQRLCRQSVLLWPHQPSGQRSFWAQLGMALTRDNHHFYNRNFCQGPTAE
# IDE cell activ: boosts human insulin-degrading enzyme activity in HEK cells; activation, % at 5.96 µM; AID 493087; 340,000 compounds, 0.073% hits; FAbeta-B cleavage, fluorescence polarization; 0% vehicle, 100% cell-free pure enzyme wells;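 active means activation above the mean of all tested compounds plus 3 SD, set per screening campaign, cut at about 17% in these data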
# NOD2 RIPK2 PPI: inhibitors of human NOD2-RIPK2 interaction; CHO BLA complementation NOD2-RIPK2, CCF4 ratio; inhibition, % at 4.98 µM; 360,000 compounds, 0.38% hits; AID 624267; in the data active means inhibition above about 21%;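 further: 0% = vehicle only and 100% = reference blocker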
# NOD2 RIPK2 conf: confirmation of human NOD2-RIPK2 interaction inhibitors; shares compounds with NOD2 RIPK2 PPI; CHO cells, NOD2-RIPK2 BLA complementation, CCF4 FRET; inhibition, % at 4.98 µM; 1,200 compounds, 70% hits;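 active means mean inhibition across replicates above a set limit taken from the earlier primary screen, cut at about 21% in these data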;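 further: 0% = DMSO-only wells and the high end = clavulanate BLA-blocked wells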
# NOD2 BLA counter: hits BLA reporter in NOD2-RIPK2 inhibitor counterscreen; shares compounds with NOD2 RIPK2 PPI; CHO BLA reporter, CCF4 FRET ratio; inhibition, % at 4.98 µM; 1,200 compounds, 57% hits; AID 624371;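 active means mean inhibition above the low-control mean inhibition plus three low-control SD, cut at about 11% in these data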;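 further: 0% = DMSO only wells and 100% = clavulanate high control wells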
# * marks the source's active call; other numbers are inactive results; · = no result shown. The list is not random: actives were taken first. Their share in the collection is about 0.87%.
SMILES,TLR4-MyD88 BLA,IDE inh,TLR9-MyD88 block,IDE cell activ,NOD2 RIPK2 PPI,NOD2 RIPK2 conf,NOD2 BLA counter
Oc1[nH]c(=S)sc1C=C1N=c2ccccc2=N1,·,-0.4,·,·,-7.9,·,·
CCOC(=O)/C(=C\c1ccccc1)C(=O)c1cc(C(C)=O)c(Nc2ccccc2)s1,4.4,1.7,-2.8,2.4,2.2,·,·
CC(C(=O)Nc1ccncc1)(c1ccccc1)c1ccccc1,-14.8,-0.1,-5.5,-3.9,-3.7,·,·
Cc1ccsc1C(=O)OCC(=O)NCc1ccc(Cl)cc1,·,-2.0,-8.3,-1.9,4.1,·,·
CC(=O)Oc1ccccc1C(=O)C=Cc1cccc([N+](=O)[O-])c1,·,·,7.4,-3.9,60.1*,71.4*,-4.5
COc1ccc(-c2cc(C(F)(F)F)nc(S(C)(=O)=O)n2)cc1,14.6,-1.1,16.8,3.2,32.5*,42.4*,1.6
Cc1cccc(Nc2ncnc3c2cnn3Cc2ccccc2)c1,5.0,-2.0,4.8,-4.5,-10.2,·,·
CC(C)Nc1ncnc2c1cnn2Cc1ccccc1Cl,·,2.6,2.3,2.2,3.8,·,·
Cc1ccc(O)c(-c2cc(C(=O)Nc3ccc(S(=O)(=O)N4CC(C)OC(C)C4)cc3)[nH]n2)c1 (configuration not stated),-11.4,4.2,-3.7,-5.2,8.7,·,·
COc1ccc(-c2cc(C(F)(F)F)nc(N)n2)cc1,-4.3,1.9,0.8,0.1,3.7,·,·
CC(NC(=O)CN(c1cccc(C(F)(F)F)c1)S(=O)(=O)c1ccc(Cl)c([N+](=O)[O-])c1)c1ccccc1 (configuration not stated),-4.0,7.4,7.9,3.8,39.4*,34.7*,-1.1
Cc1cc(NC(=O)CCCS(=O)(=O)c2nc(-c3cccs3)cc(C(F)(F)F)n2)no1,23.1,-0.3,20.2,2.8,67.6*,43.4*,15.2*
N#CC(=C1N=c2ccccc2=N1)c1c(O)[nH]c2ccccc12,8.4,·,·,·,·,·,·
Cc1ccc(S(=O)(=O)Nc2c(C)nn(C)c2C)c(C)c1,·,3.0,-15.8,-2.8,-6.7,·,·
O=C(CC(=O)N/N=C\c1ccccc1)NCCc1ccccc1,·,-1.1,14.1,6.2,21.9*,1.9,0.9
CC(=NO)c1ccc2c(c1)Cc1cc([N+](=O)[O-])ccc1-2,·,·,-1.8,5.5,-3.9,·,·
C=C1C(=O)[C@]23C[C@H]1CCC2[C@@]1(C)C(C[C@@H]3O)[C@](C)(C(=O)OC)CC[C@@H]1O (some centres not stated),·,·,·,·,76.6*,67.0*,9.8
O=C(c1ccccc1)c1sc(Nc2ccc3c(c2)OCO3)nc1-c1ccccc1,·,·,·,·,21.3*,20.3,25.5*
COC(=O)CCS(=O)(=O)c1nc(-c2ccccc2)cc(C(F)(F)F)n1,14.8,-0.1,19.3,-3.5,44.4*,59.3*,13.3*
COCCCNC(=O)C[C@@H]1C[C@@]2(C(=O)OC)CCCCC=C2N(Cc2ccc(Cl)cc2Cl)C1=O,·,·,·,·,-8.3,·,·
COC(=O)C(NS(=O)(=O)c1ccc(N2CCCC2=O)cc1)c1ccccc1 (configuration not stated),·,0.9,-3.6,-7.2,-1.7,·,·
Nc1nnc(-c2cc3ccccc3oc2=O)s1,13.8,1.9,14.0,6.6,11.8,·,·
COC(=O)c1ccc2c(c1)C(C)(C)C(/C=C/c1ccc(OC)c(OC)c1OC)=[N+]2C,14.7,0.5,2.1,-3.1,26.4*,87.7*,5.9
CCN1CCc2c(sc(NC(=O)Cc3ccccc3)c2C(N)=O)C1,·,-0.4,1.8,4.4,-2.1,·,·
Cc1ccc2c(c1)=N/C(=N\c1[nH]c(O)c3ccccc13)N=2,·,·,-2.9,·,29.4*,50.6*,48.5*
Cc1ccc(NC(=O)CSc2nnc(/N=C/N(C)C)s2)cc1,8.3,-5.2,7.1,9.4,-16.9,·,·
CCOc1cc(/C=C2\COc3ccccc3C2=O)cc(Br)c1OCC(=O)N(C)C,·,11.4,4.2,-6.9,25.9*,27.5*,-4.4
CCC(=O)N(Cc1cc(=O)[nH]c2ccccc12)c1ccc(C)cc1C,·,0.2,6.0,-1.1,-9.6,·,·
